# This excerpt belongs to a sample that is enriched for hits.
# VHR inh color = VHR1 phosphatase inhibitors, primary screen, biochemical, colorimetric, HTS; recombinant VHR phosphatase, colorimetric substrate read-out; inhibition, % at 20 µM; 50,000 compounds, 0.7% hits; in the data active = inhibition above about 60%
# Target sequence (P51452 whole entry, looked up): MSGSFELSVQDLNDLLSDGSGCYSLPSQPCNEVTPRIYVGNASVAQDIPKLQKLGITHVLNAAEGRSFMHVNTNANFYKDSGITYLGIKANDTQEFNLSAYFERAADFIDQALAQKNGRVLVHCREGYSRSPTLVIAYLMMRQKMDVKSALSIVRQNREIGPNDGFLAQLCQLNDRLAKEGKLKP
# Numbers without * were called inactive.
SMILES,VHR inh color
O=C1NC(=O)/C(=C/c2ccccc2[N+](=O)[O-])S1,-23.9
COC(=O)c1c(-c2ccc(C(C)(C)C)cc2)csc1N,94.7*
O=C1Nc2ccccc2C12NN=C(c1ccccc1)S2 (configuration not stated),-6.2
CCC(Sc1nnc2c3ccccc3n(C)c2n1)C(=O)Nc1ncccc1Cl (configuration not stated),-9.9
COC(=O)c1c(-c2ccc(Cl)cc2)csc1N,81.2
COc1ccc(C(=O)Nc2cc(C)cc(C)c2)c(OC)c1,5.5
COc1ccc(CN=Cc2ccc(OC3CSC3)cc2)cc1,-21.4
COC(=O)c1sc(NC(=O)COc2ccc3ccccc3c2)c(C(N)=O)c1C,96.9*
O=C1NC(=S)N(c2cccc(Br)c2)C(=O)/C1=C/c1ccc(Cl)cc1,18.8
Cc1cc(/C=N\Nc2ccc([N+](=O)[O-])cn2)c(C)n1-c1ccccc1F,-3.9
O=C(NC(=S)Nc1ccc2ccccc2c1)c1ccco1,-2.9
COC(C)(C)C(=O)C(C(=O)c1ccccc1)/C(=C/C(=O)c1ccccc1)C(C)(C)OC (configuration not stated),-9.9
CCc1cc(=O)oc2cc(OCc3cccc(C)c3)ccc12,1.8
CC(=O)c1ccc(NC(=O)c2ccc(-c3ccc(Cl)cc3Cl)o2)cc1,-0.1
O=C(c1nn2c(c1Br)NC(c1cccs1)CC2C(F)(F)F)N(Cc1ccccc1)Cc1ccccc1 (configuration not stated),-3.1
COc1ccc(C2Nc3ccc(C(=O)c4ccccc4)cc3NC3=C2C(=O)CCC3)c(OC)c1 (configuration not stated),68.0*
CCOC(=O)c1sc(N/N=C/c2ccccc2O)nc1C,-6.6
CC(=O)N/N=C/c1cccc(C(F)(F)F)c1,-17.7
COc1ccc(C2CC(=O)C3=C(C2)Nc2ccccc2NC3c2ccc(SC)cc2)cc1OC (configuration not stated),43.0
CC(C)(C)c1cc(Cc2ccccc2)no1,-8.0
Cc1ccc(NC(=O)C(c2ccccc2)c2ccccc2)cc1,-0.6
Cc1ccc(C2Nc3ccccc3NC3=C2C(=O)CC(c2ccccc2)C3)o1 (configuration not stated),-22.0
C=CCN1C(=O)/C(=C\c2cccn2-c2ccc([N+](=O)[O-])cc2)C(=O)NC1=S,80.0*
O=[N+]([O-])c1ccc2c(c1)C=C1CCCCC1(NCc1ccccc1)O2 (configuration not stated),-34.4
CCCCOCCNC(=O)c1ccc(I)cc1,-0.1
SMILES,VHR inh color
O=C1CC(c2ccccc2F)c2cc(Br)c3ccccc3c2N1 (configuration not stated),-4.5
C=CCN1C(=O)/C(=C\c2ccc(-c3ccccc3[N+](=O)[O-])o2)C(=O)NC1=S,87.8*
Cc1ccccc1/C=C1\SC(=NCc2ccccc2)N(Cc2ccccc2)C1=O,20.5
CCOC(=O)c1c(N)sc2c1CCC(c1ccccc1)C2 (configuration not stated),94.5*
CN(C)c1ccc(C2Nc3ccc(C(=O)c4ccccc4)cc3NC3=C2C(=O)CCC3)cc1 (configuration not stated),16.6
COc1cc(Br)c(/C=C2\C(=O)NC(=S)N(c3ccccc3)C2=O)cc1OC,0.5
COc1cc(/C=C2\SC(=S)N(NC(C)=O)C2=O)cc(OC)c1OC,7.8
O=C(/C=C/c1ccccc1)Nc1ccc(I)cc1Cl,1.6
Nc1cccc(-c2cc(C(=O)O)c3ccccc3n2)c1,0.2
C=CCN1C(=O)C2C3c4ccccc4C(c4ccccc43)C2C1=O (configuration not stated),-46.0
CCOC(=O)c1c(-c2ccc(-c3ccccc3)cc2)csc1N,5.0
CCOC(=O)c1c(N)sc(C)c1-c1ccc(OCC)cc1,5.2
O=C1NC(=O)N(c2ccc(Cl)cc2)C(=O)/C1=C/c1ccc(Br)o1,13.8
Cc1ccc(C(=O)Nc2sc3c(c2C(=O)N2CCC(C)CC2)CCCC3)cc1,87.1*
COc1ccc(OCCOCCN2CCC(C)CC2)cc1,-5.6
CCOC(=O)C1=C(O)/C(=C/c2ccc(O)cc2)SC1=Nc1ccccc1,-16.2
Cc1ccc(C(=O)Nc2sc3c(c2C(=O)N2CCC(C(N)=O)CC2)CCCC3)cc1,36.6
CCC(=O)N1c2ccccc2NC2=C(C(=O)CC(c3ccccc3)C2)C1c1cccc(Br)c1 (configuration not stated),3.7
Cc1ccsc1/C=C1/SC(N2CCCC2)=NC1=O,-11.3
CCOC(=O)c1c(N)sc(C)c1-c1ccc(CC(C)C)cc1,63.6*
CN1C(=O)/C(=C\c2ccc(-c3ccc(F)c(Cl)c3)o2)SC1=S,-1.9
COc1ccc(-n2nc3cc(C)c(NC(=O)c4cc(Cl)ccc4OC)cc3n2)cc1,109.6*
CCOC(=O)COc1c(Cl)cc(/C=C2\C(=O)NC(=O)N(c3ccc(C)cc3)C2=O)cc1Cl,-3.9
COc1ccc(/C=C2\SC(=S)N(NC(=O)c3cccnc3)C2=O)cc1,12.8
COCCN1C(=O)/C(=C\c2ccc(-c3ccc(Br)cc3)o2)SC1=S,17.0
COc1ccc(C(=O)n2nc(C)c(Sc3ccccc3)c2C)cc1,-21.8

# Screens from PubChem BioAssay.
